# In PubChem BioAssay (Tox21):
# Where “and” joins values, the source holds several entries; their conditions need not be identical. Identical values can stand only once. Results filed as inconclusive are left out. Where a call stands in place of a potency, no number is given. Some compounds were tested as several samples or in several runs, with calls that do not always agree. Calls of active or inactive are those of the source. Calls follow the shape of the dose curve; as a rule, active = well fitted activation curve with a large enough effect in the repeat runs; inconclusive = weak or mixed curves; inactive = flat fitted curve, though single readings scatter.
# Test: A CellTox Green Cytotoxicity Assay to monitor cytotoxicity in HepG2 cells - 8 hour (AID 1224890); also: nearly all actives have a fitted effect of over 45% in size
# Conditions: CellTox Green fluorescence; series mostly up to 76.8 µM; cytotoxicity increase: at the top concentration
# In short: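 Read-out is fluorescence of a cyanine dye excluded from live cells that stains DNA of dead HepG2 cells, with signal proportional to cytotoxicity. Plates were read at 0, 8, 16, 24, 32 and 40 h after compound addition.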
# Potency is read from the fitted curve at half-maximal effect.
Compound,Potency,cytotoxicity increase
Nn1cnnc1,inactive,–
CCCCC(CC)COC(=O)Cl (configuration not stated),inactive and 38.9 µM (active),–
CCCCCCCCOC(=O)c1ccccc1C(=O)OCCCCCCCC,inactive,–
COC(=O)c1sccc1S(=O)(=O)NC(=O)Nc1nc(C)nc(OC)n1,inactive,–
COP(=S)(OC)Oc1cc(Cl)c(Cl)cc1Cl,inactive,–
O=c1oc2ccccc2c(O)c1C(CC(O)c1ccc(-c2ccc(Br)cc2)cc1)c1ccccc1 (configuration not stated),inactive,–
CCC(C)c1cc([N+](=O)[O-])cc([N+](=O)[O-])c1O (configuration not stated),inactive,–
CC(C)=CC1C(C(=O)OCc2coc(Cc3ccccc3)c2)C1(C)C (configuration not stated),inactive,–
N#CC(Br)Br,inactive,–
CCN(CC)C(=O)/C(Cl)=C(\C)OP(=O)(OC)OC,inactive,–
CC(C)(c1cc(Cl)c(O)c(Cl)c1)c1cc(Cl)c(O)c(Cl)c1,inactive,–
CCCCCCOC(=O)c1ccccc1C(=O)OCCCCCC,inactive,–
Oc1cc(Cl)ccc1Oc1ccc(Cl)cc1Cl,22.4 µM (active) and 16.9 µM (active),–
O=P(Oc1ccccc1)(Oc1ccccc1)Oc1ccccc1,inactive,–
Oc1ccc(-c2ccccc2)cc1,–,-9.69% (inactive)
CCCCCCCCCCCOC(=O)c1ccccc1C(=O)OCCCCCCCCCCC,inactive,–
C[C@]12CCC(=O)C(O)=C1CC[C@@H]1[C@@H]2CC[C@]2(C)C(=O)CC[C@@H]12,inactive,–
CCCCN(CC)c1c([N+](=O)[O-])cc(C(F)(F)F)cc1[N+](=O)[O-],inactive,–
Cc1ccc(OP(=O)(Oc2ccc(C)cc2)Oc2ccc(C)cc2)cc1,inactive,–

Compound,Potency,cytotoxicity increase
CC(C)Oc1cc(-n2nc(C(C)(C)C)oc2=O)c(Cl)cc1Cl,inactive,–
CC(C)NC(C)C,inactive,–
CCOP(=S)(OCC)O/N=C(\C#N)c1ccccc1,inactive,–
Cc1ccc2c(c1N)C(=O)c1ccccc1C2=O,inactive,–
O=S(=O)(Oc1ccc(Cl)cc1)c1ccc(Cl)cc1,inactive,–
COP(=S)(OC)Oc1ccc([N+](=O)[O-])cc1,inactive,–
OCC(O)CO,inactive,–
CCOCN(C(=O)CCl)c1c(C)cccc1CC,inactive,–
C=CC(=O)OCCO,inactive,–
Nc1ccc(-c2ccc(N)c(N)c2)cc1N,inactive,–
c1ccc(-c2cccc(-c3ccccc3)c2)cc1,inactive,–
Brc1ccc(Oc2cc(Br)c(Br)cc2Br)c(Br)c1,inactive,–
O=Cc1ccco1,–,-5.74% (inactive)
NNC(=S)NN,inactive,–
CCCCCCCCC(=O)NCc1ccc(O)c(OC)c1,inactive,–
CCOc1cc(C=O)ccc1O,inactive,–
CCCCNC(=O)n1c(NC(=O)OC)nc2ccccc21,inactive,–
Cc1cc(C)cc(C)c1,inactive,–
